# Results as given in the supplement of paper PMC7261846.
# Counter-ions that a name gives are not always drawn. ± gives the uncertainty stated by the source.
# Tested on: Candida albicans SNY425 biofilm
# Test: biofilm OD600 with compound plus antifungal (OD600 (absorbance)); higher = more biofilm remaining
# [1] = assay detail: disruption of 24-h mature biofilm (compound + antifungal for a second 24 h)
# [2] = assay detail: sustained inhibition (compound + antifungal during 90-min adherence and 24-h growth)
Compound,biofilm OD600 [1],biofilm OD600 [2]
CC[C@H](C)[C@H](N)C(=O)N1CCSC1 [P32/98 hemifumarate salt] + OC(Cn1cncn1)(Cn1cncn1)c1ccc(F)cc1F [fluconazole] (first compound 12.5 µM),0.249 ± 0.0087,0.128 ± 0.0045
CC(C)C[C@H](NC(=O)[C@@H](O)[C@H](N)Cc1ccccc1)C(=O)O [Bestatin·HCl] + CC[C@H](C)C[C@H](C)CCCCCCCCC(=O)N[C@H]1C[C@@H](O)[C@@H](NCCN)NC(=O)[C@@H]2[C@@H](O)CCN2C(=O)[C@H]([C@H](O)CCN)NC(=O)[C@H]([C@H](O)[C@@H](O)c2ccc(O)cc2)NC(=O)[C@@H]2C[C@@H](O)CN2C(=O)[C@H]([C@@H](C)O)NC1=O [caspofungin] (first compound 12.5 µM),0.283 ± 0.013,0.187 ± 0.0098
CCC(C)[C@H](NS(=O)(=O)c1cccc2ccccc12)C(=O)N[C@H](C=O)Cc1c[nH]c2ccccc12 (some centres not stated) + OC(Cn1cncn1)(Cn1cncn1)c1ccc(F)cc1F [fluconazole] (first compound 12.5 µM),0.249 ± 0.0046,0.14 ± 0.0069
CC(C)(C)NC(=O)[C@@H]1CN(Cc2cccnc2)CCN1C[C@@H](O)C[C@@H](Cc1ccccc1)C(=O)N[C@H]1c2ccccc2C[C@H]1O [indinavir] + OC(Cn1cncn1)(Cn1cncn1)c1ccc(F)cc1F [fluconazole] (first compound 12.5 µM),0.273 ± 0.013,0.17 ± 0.015
CC(C)CCNC(=O)[C@H](CC(C)C)NC(=O)[C@H]1O[C@@H]1C(=O)O + OC(Cn1cncn1)(Cn1cncn1)c1ccc(F)cc1F [fluconazole] (first compound 12.5 µM),0.25 ± 0.0093,0.143 ± 0.008
CC(C)CCNC(=O)[C@H](CC(C)C)NC(=O)[C@H]1O[C@@H]1C(=O)O + CC[C@H](C)C[C@H](C)CCCCCCCCC(=O)N[C@H]1C[C@@H](O)[C@@H](NCCN)NC(=O)[C@@H]2[C@@H](O)CCN2C(=O)[C@H]([C@H](O)CCN)NC(=O)[C@H]([C@H](O)[C@@H](O)c2ccc(O)cc2)NC(=O)[C@@H]2C[C@@H](O)CN2C(=O)[C@H]([C@@H](C)O)NC1=O [caspofungin] (first compound 12.5 µM),0.268 ± 0.0056,0.17 ± 0.01
CC(C)CN(C[C@@H](O)[C@H](Cc1ccccc1)NC(=O)O[C@H]1CCOC1)S(=O)(=O)c1ccc(N)cc1 [amprenavir] + OC(Cn1cncn1)(Cn1cncn1)c1ccc(F)cc1F [fluconazole] (first compound 12.5 µM),0.264 ± 0.0069,0.16 ± 0.011
COC(=O)N[C@H](C(=O)N[C@@H](Cc1ccccc1)[C@@H](O)CN(Cc1ccc(-c2ccccn2)cc1)NC(=O)[C@@H](NC(=O)OC)C(C)(C)C)C(C)(C)C [atazanavir] + OC(Cn1cncn1)(Cn1cncn1)c1ccc(F)cc1F [fluconazole] (first compound 12.5 µM),0.267 ± 0.012,0.173 ± 0.0039
CCCCC[C@H](CC(=O)NO)C(=O)N[C@H](C(=O)N1CCC[C@H]1CO)C(C)C [Actinonin] + CC[C@H](C)C[C@H](C)CCCCCCCCC(=O)N[C@H]1C[C@@H](O)[C@@H](NCCN)NC(=O)[C@@H]2[C@@H](O)CCN2C(=O)[C@H]([C@H](O)CCN)NC(=O)[C@H]([C@H](O)[C@@H](O)c2ccc(O)cc2)NC(=O)[C@@H]2C[C@@H](O)CN2C(=O)[C@H]([C@@H](C)O)NC1=O [caspofungin] (first compound 12.5 µM),0.263 ± 0.021,0.182 ± 0.0058
CC(C)c1nc(CN(C)C(=O)N[C@H](C(=O)N[C@@H](Cc2ccccc2)C[C@H](O)[C@H](Cc2ccccc2)NC(=O)OCc2cncs2)C(C)C)cs1 [ritonavir] + C[C@@H]1[C@H](O)[C@@H](C)/C=C/C=C/C=C/C=C/C=C/C=C/C=C/[C@H](O[C@@H]2O[C@H](C)[C@@H](O)[C@H](N)[C@@H]2O)C[C@@H]2O[C@](O)(C[C@@H](O)C[C@@H](O)[C@H](O)CC[C@@H](O)C[C@@H](O)CC(=O)O[C@H]1C)C[C@H](O)[C@H]2C(=O)O [amphotericin B] (first compound 12.5 µM),0.246 ± 0.0053,0.146 ± 0.0034
O=C(NCCCCN1CCOCC1)c1cc2ccccc2o1 + C[C@@H]1[C@H](O)[C@@H](C)/C=C/C=C/C=C/C=C/C=C/C=C/C=C/[C@H](O[C@@H]2O[C@H](C)[C@@H](O)[C@H](N)[C@@H]2O)C[C@@H]2O[C@](O)(C[C@@H](O)C[C@@H](O)[C@H](O)CC[C@@H](O)C[C@@H](O)CC(=O)O[C@H]1C)C[C@H](O)[C@H]2C(=O)O [amphotericin B] (first compound 12.5 µM),0.262 ± 0.0087,0.216 ± 0.013
